# In PubChem BioAssay:
# Calls of active or inactive are those of the source.
# What was measured:
# [1] = system: Plasmodium falciparum Sir2 (PF13_0152, Sir2A); assay: Plasmodium falciparum Sir2A binding compounds – biochemical, small-molecule microarray, 635 nm fluorescence, primary screen (AID 1098); conditions: fluorescence 635 nm, higher = more signal;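 note: score merges spot fluorescence intensity with its signal-to-noise ratio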
# [2] = probe aDKK1 binding to arrayed compounds – biochemical, biotinylated probe, 635/667 nm fluorescence, primary screen (AID 1099); conditions: small-molecule microarray, higher = more signal;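 note: score merges 667nm spot fluorescence with signal to noise across triplicate slides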
# [3] = probe aCHRDL2 binding to arrayed compounds – biochemical, biotinylated probe, 635/667 nm fluorescence, primary screen (AID 1100); conditions: small-molecule microarray, higher = more signal
# [4] = change in splice reporter luminescence, either direction, cell-based, HEK293, spliceosome inhibition project, primary screen (AID 1101); conditions: HEK293 splicing luciferase reporter, 24 h, higher = more signal, called active from +8 up or from −8 down;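 note: HEK293 cells carrying a splicing-competent luciferase reporter gene; test concentration not given here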
# [5] = target: Fibroblast growth factor 10 (Homo sapiens) (UniProt O15520); assay: compounds binding fibroblast growth factor 10 – biochemical, small-molecule microarray, 635 nm fluorescence, primary screen (AID 1102); conditions: FGF10 binding, fluorescence 635 nm, higher = more signal
# Sequence of Fibroblast growth factor 10 (Homo sapiens) (O15520 whole entry, looked up): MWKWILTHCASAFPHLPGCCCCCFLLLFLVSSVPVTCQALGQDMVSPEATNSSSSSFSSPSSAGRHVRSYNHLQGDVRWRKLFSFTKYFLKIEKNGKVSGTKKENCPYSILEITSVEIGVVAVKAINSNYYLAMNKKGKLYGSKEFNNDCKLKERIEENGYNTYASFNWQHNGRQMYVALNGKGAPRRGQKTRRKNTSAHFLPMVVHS
# [6] = system: glycogen synthase kinase-3 (GSK3A per assay name; protocol says GSK3B); assay: compounds binding glycogen synthase kinase-3 – biochemical, small-molecule microarray, 635 nm fluorescence, GSK3A, primary screen (AID 1103); conditions: fluorescence 635 nm, higher = more signal; note: the record names both GSK3A and GSK3B
# [7] = target: Epidermal growth factor receptor (Homo sapiens) (UniProt P00533); assay: compounds binding epidermal growth factor receptor – biochemical, small-molecule microarray, 635 nm fluorescence, primary screen (AID 1104); conditions: EGFR binding, higher = more signal;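 note: score merges 667 nm emission intensity with spot signal to noise over triplicate slides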
# Sequence of Epidermal growth factor receptor (Homo sapiens) (P00533 whole entry, looked up): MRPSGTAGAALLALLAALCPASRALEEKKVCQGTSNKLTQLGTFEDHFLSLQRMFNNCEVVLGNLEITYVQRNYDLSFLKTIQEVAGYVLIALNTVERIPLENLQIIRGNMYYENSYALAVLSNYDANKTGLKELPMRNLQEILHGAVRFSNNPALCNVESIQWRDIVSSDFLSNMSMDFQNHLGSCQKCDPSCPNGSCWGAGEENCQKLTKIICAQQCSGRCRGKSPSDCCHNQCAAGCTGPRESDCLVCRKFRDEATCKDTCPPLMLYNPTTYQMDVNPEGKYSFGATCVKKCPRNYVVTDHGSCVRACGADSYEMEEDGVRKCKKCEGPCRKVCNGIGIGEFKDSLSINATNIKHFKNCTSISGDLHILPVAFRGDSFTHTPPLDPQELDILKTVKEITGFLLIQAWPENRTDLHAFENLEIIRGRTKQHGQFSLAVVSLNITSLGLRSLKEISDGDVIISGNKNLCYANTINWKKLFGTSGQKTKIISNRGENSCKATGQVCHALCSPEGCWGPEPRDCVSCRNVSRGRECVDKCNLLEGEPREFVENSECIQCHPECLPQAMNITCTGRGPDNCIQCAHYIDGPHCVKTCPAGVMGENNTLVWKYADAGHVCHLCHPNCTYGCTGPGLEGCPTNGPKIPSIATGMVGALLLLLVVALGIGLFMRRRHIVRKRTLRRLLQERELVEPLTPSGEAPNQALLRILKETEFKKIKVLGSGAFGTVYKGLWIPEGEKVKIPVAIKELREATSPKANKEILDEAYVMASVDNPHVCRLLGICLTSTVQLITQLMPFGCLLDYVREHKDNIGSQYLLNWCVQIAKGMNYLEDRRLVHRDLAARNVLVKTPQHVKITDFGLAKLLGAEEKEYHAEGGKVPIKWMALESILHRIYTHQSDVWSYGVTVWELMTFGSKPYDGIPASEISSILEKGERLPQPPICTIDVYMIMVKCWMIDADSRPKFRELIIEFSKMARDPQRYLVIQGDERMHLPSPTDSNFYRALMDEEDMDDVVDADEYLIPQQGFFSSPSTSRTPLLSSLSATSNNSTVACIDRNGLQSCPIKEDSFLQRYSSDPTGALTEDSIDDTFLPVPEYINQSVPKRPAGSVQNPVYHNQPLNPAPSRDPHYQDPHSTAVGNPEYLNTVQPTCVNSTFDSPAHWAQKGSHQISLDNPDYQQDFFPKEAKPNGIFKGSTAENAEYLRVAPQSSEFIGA
# [8] = target: Follistatin-related protein 3 (Homo sapiens) (UniProt O95633); assay: compounds binding follistatin-related protein 3 – biochemical, small-molecule microarray, 635 nm fluorescence, primary screen (AID 1105); conditions: FSTL3 binding, higher = more signal;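 note: score merges emission near 667 nm and signal to noise per printed spot across three slides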
# Sequence of Follistatin-related protein 3 (Homo sapiens) (O95633 whole entry, looked up): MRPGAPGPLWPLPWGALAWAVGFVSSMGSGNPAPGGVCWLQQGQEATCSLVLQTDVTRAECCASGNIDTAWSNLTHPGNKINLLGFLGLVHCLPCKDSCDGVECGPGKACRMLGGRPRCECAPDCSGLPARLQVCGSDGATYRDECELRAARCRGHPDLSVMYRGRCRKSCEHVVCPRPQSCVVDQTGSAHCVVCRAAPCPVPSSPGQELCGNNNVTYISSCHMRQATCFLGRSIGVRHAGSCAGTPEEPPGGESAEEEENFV
# [9] = target: Dickkopf-related protein 1 (Homo sapiens) (UniProt O94907); assay: small molecules binding DKK1 protein – biochemical, small-molecule microarray, 635 nm fluorescence scan, primary screen (AID 1106); conditions: higher = more signal;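 note: score merges emission near 667 nm with signal to noise over three replicate slides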
# Sequence of Dickkopf-related protein 1 (Homo sapiens) (O94907 whole entry, looked up): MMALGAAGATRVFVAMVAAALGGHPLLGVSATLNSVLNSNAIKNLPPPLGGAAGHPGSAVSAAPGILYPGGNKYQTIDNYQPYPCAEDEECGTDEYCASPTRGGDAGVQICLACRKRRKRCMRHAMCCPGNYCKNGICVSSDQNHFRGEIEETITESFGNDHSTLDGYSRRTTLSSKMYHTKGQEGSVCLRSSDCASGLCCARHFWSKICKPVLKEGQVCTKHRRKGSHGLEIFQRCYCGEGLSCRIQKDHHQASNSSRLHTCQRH
# [10] = system: Inhibin beta A chain (activin A); assay: small molecules binding activin A – biochemical, small-molecule microarray, 635 nm fluorescence scan, primary screen (AID 1107); conditions: INHBA, higher = more signal;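 note: mouse activin A protein probed at 4.33 µg/mL on printed slides; score merges bound-protein fluorescence near 667 nm with spot signal-to-noise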
# [11] = system: Human papillomavirus type 1a protein E7 (residues 44-93); assay: small molecules binding HPV E7 44-93 – biochemical, small-molecule microarray, residues 44-93, 635 nm fluorescence, primary screen (AID 1108); conditions: fluorescence 635 nm, higher = more signal;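 note: E7 fragment applied at 1 µg/mL in TBST for 1 h at 4 C; score combines spot fluorescence with its signal to noise ratio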
# [12] = hepatitis C replication reporter changes, two-sided – Huh7 cells, luciferase reporter, HCV replication inhibitor project, primary screen (AID 1109); conditions: Huh7 HCV replicon luciferase reporter, 48 h; higher = more signal;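 note: huh7 hepatoma cells harbouring a luciferase neomycin HCV replicon reporter; luciferase luminescence as measure of HCV replicon replication; test concentration not given here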
# [13] = target: Left-right determination factor 2 (Homo sapiens) (UniProt O00292); assay: small molecules binding LEFTY2 protein – biochemical, small-molecule microarray, 635 nm fluorescence scan, primary screen (AID 1110); conditions: higher = more signal
# Sequence of Left-right determination factor 2 (Homo sapiens) (O00292 whole entry, looked up): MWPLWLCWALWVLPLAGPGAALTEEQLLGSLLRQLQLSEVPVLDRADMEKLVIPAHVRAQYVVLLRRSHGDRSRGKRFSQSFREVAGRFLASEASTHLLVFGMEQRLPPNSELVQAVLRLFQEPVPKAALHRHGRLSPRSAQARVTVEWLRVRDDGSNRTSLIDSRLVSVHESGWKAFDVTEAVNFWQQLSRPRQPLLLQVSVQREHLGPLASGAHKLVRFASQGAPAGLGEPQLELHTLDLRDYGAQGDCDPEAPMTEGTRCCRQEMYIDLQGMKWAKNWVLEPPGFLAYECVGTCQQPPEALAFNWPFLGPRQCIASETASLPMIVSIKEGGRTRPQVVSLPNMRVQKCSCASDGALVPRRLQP
# [14] = target: Calmodulin-1 (Homo sapiens) (UniProt P0DP23); assay: small molecules binding calmodulin-1 with EGTA – biochemical, small-molecule microarray, Cy5-labelled CALM1, profiling panel (AID 1111); conditions: Cy5-CALM1 binding fluorescence, higher = more signal;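 note: labelled calmodulin applied in Tris saline Tween buffer holding calcium plus EGTA and DTT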
# [15] = target: Calmodulin-1 (Homo sapiens) (UniProt P0DP23); assay: small molecules binding Ca-loaded calmodulin-1 – biochemical, small-molecule microarray, Cy5-labelled CALM1, plus calcium, artefact control for SMM control-protein annotation, profiling panel (AID 1112); conditions: Cy5-CALM1 binding fluorescence, higher = more signal;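 note: score merges spot fluorescence with signal to noise from triplicate slides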
# [16] = probe aWnt5a binding to arrayed compounds – biochemical, biotinylated probe, 635/667 nm fluorescence, primary screen (AID 1113); conditions: small-molecule microarray, higher = more signal;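 note: score merges 667 nm fluorescence intensity with signal-to-noise per printed feature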
# [17] = probe aShh binding to arrayed compounds – biochemical, biotinylated probe, 635/667 nm fluorescence, primary screen (AID 1114); conditions: small-molecule microarray, higher = more signal;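 note: probe is biotin-labelled aShh protein from a stem cell growth factor screen; measures binding of labelled protein to compounds printed on the slide; score merges feature fluorescence at 667 nm with signal-to-noise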
# [18] = probe aNog binding to arrayed compounds – biochemical, biotinylated probe, 635/667 nm fluorescence, primary screen (AID 1115); conditions: small-molecule microarray, higher = more signal;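 note: probe is biotinylated aNog protein used at 0.15 µg/mL for 1 h at 4 C; z-score combines 667 nm fluorescence of each spot with its signal to noise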
# [19] = target: Torsin-1A-interacting protein 1 (Homo sapiens) (UniProt Q5JTV8); assay: compound microarray binding of lysate hLAP1 – cell lysate, small-molecule microarray, COS7 lysate, 635/667 nm fluorescence, primary screen (AID 1116); conditions: 635 nm fluorescence, higher = more signal
# Sequence of Torsin-1A-interacting protein 1 (Homo sapiens) (Q5JTV8 whole entry, looked up): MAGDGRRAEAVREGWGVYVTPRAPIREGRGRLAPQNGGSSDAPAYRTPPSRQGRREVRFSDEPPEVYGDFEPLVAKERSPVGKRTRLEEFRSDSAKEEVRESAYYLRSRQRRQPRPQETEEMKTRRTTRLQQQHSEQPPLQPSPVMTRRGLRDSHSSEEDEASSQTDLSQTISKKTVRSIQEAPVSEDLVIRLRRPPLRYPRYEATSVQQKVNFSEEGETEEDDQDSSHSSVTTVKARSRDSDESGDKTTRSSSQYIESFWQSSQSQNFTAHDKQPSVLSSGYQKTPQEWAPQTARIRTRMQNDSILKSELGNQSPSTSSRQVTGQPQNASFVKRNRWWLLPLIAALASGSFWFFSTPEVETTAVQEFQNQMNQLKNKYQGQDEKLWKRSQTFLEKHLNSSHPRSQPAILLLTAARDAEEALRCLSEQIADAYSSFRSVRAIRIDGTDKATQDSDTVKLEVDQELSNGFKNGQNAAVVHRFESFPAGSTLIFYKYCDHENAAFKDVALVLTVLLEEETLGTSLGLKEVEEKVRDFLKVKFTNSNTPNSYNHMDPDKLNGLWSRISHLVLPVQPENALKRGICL
# [20] = target: Alpha-bungarotoxin (Bungarus multicinctus) (UniProt P60615); assay: compounds binding labelled alpha-BTX control protein – biochemical, small-molecule microarray, Alexa647 label, 635/667 nm fluorescence, artefact control for SMM control protein annotation, profiling panel (AID 1117); conditions: alpha-BTX-A647 binding fluorescence, higher = more signal
# Sequence of Alpha-bungarotoxin (Bungarus multicinctus) (P60615 whole entry, looked up): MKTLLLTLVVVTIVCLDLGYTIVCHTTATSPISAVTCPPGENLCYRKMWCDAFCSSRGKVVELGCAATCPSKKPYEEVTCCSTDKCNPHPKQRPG
SMILES,composite z-score [1],composite z-score [2],composite z-score [3],z-score [4],composite z-score [5],composite z-score [6],composite z-score [7],composite z-score [8],composite z-score [9],composite z-score [10],composite z-score [11],z-score [12],composite z-score [13],composite z-score [14],composite z-score [15],composite z-score [16],composite z-score [17],composite z-score [18],composite z-score [19],composite z-score [20]
CCCC#C[Si](O[C@H](CC)c1cn([C@H](CO)Cc2ccccc2)nn1)(C(C)C)C(C)C,0.947,0.111,-0.467,-0.118 (inactive),0.955,0.379,0.371,1.15,0.82,-0.253,1.08,-0.256,0.728,0.486,-0.0381,0.0597,-0.0866,0.26,0.761,0.701
[N-]=[N+]=Nc1ccccc1[C@H]1OC(c2ccc(OCCCO)cc2)=N[C@@]1(Cc1ccccc1)C(=O)O,1.68,0.292,0.381,-1.23 (inactive),0.875,0.997,0.0509,0.727,0.293,1.12,1.46,1.09,-0.271,0.577,-0.0461,0.0375,0.483,-0.0277,0.826,2.07
CC(C)(C)OC(=O)CC[C@@]12N=C(c3ccc(OCCCO)cc3)O[C@@H]1c1ccccc1N(CCS(=O)(=O)c1ccccc1)C2=O,0.691,0.512,1.03,-1.14 (inactive),-0.122,0.323,0.348,1.12,0.681,1.05,1.08,-0.831,0.374,0.887,0.105,-0.0203,-0.0035,-0.335,0.642,1.35
C=CCC(OC(C)=O)[C@@H]1[C@@H](N(Cc2ccc(-c3ccccc3)cc2)C(=O)Cc2ccc(F)cc2)c2cc(OCCCO)ccc2N1C(=O)c1ccc(-c2ccccc2)cc1 (stereo not given in full),0.152,-0.0501,0.216,-2.23 (inactive),0.152,-1.02,-0.376,0.268,-0.282,0.778,-0.866,-1.23,-0.177,-0.454,0.266,-0.1,0.0048,-0.143,0.205,-0.257
O=C(NCc1ccccc1)[C@@]1(Cc2ccccc2)N=C(c2ccc(OCCCO)cc2)O[C@H]1c1ccccc1,0.652,1.15,1.23,0.915 (inactive),0.366,0.3,-0.47,0.448,-0.996,0.425,1.11,-2.57,-0.699,2.36,1.09,0.055,-0.181,1.36,2.02,1.1
CCCCCC1=C2CNC(CCC)(C(=O)OC)C=C2C(C)C1=O (stereo not given),0.0288,0.719,0.952,2.6 (inactive),0.439,-0.111,-0.576,-0.435,-0.793,1.14,0.514,-0.183,-0.477,1.42,1.27,-0.0125,0.811,1.66,0.997,0.334
NCCCCCNC(=O)[C@@H]1C[C@@H]2C(=O)NCC(=O)N2[C@@H]1c1ccc(O)cc1,1.15,-0.0246,-0.128,-0.0882 (inactive),1.49,1.32,-0.318,1.22,1.63,0.294,1.37,0.358,1.3,0.957,0.281,-0.008,-0.138,-0.036,0.855,1.15
O=C1OCCC=C[C@H]2OC34C=CCN(CCN5CCOCC5)C(=O)[C@H]3N(CCCCCCO)C(=O)[C@@H]4C12 (stereo not given in full),0.813,-0.5,-0.35,0.418 (inactive),-0.306,-0.225,-0.71,-0.351,-0.292,0.191,-0.149,-0.135,-0.0529,-0.304,-1.07,-0.178,-0.289,-0.484,0.551,-0.288
C=CCNC(=O)[C@H]1[C@@H]2C(=O)O[C@@H](c3ccccc3)[C@@H](c3ccccc3)N2[C@@H](c2ccc(OCCO)cc2)[C@]12C(=O)N(C(=O)OCCOC)c1ccccc12,1.57,0.192,0.299,-1.04 (inactive),0.942,1.31,0.461,1.25,0.497,0.247,0.379,-1.49,0.666,1.06,0.0523,-0.14,-0.0056,-0.0681,0.985,1.66
[N-]=[N+]=NCc1ccccc1C[C@]1(C(=O)NCC(O)CO)N=C(c2ccc(OCCCO)cc2)O[C@H]1c1ccccc1 (stereo not given in full),-0.338,1.04,0.889,0.321 (inactive),-0.337,-0.836,-0.886,-0.689,-1.37,0.51,0.722,-1.82,-1.84,1.51,1.24,-0.0405,-0.0211,1.06,0.846,0.19
CC(C)C[C@@H]1NC(=O)[C@H]2C[C@@H](C(=O)NCCCCCCN(C)C)[C@@H](c3ccc(O)cc3)N2C1=O,1.44,0.158,-0.0008,0.561 (inactive),1.2,1.32,0.653,1.13,1.4,1.12,1.09,0.414,1.06,-0.631,-1.19,-0.0337,0.207,-0.284,1.03,0.419
